Screens deposited in PubChem BioAssay by National Center for Advancing Translational Sciences (NCATS).
Marburg entry inh = blocks Marburg virus binding to or entry into cells. Marburg virus pseudotyped entry inhibition, cell reporter. Potency, µM (series often up to 37.8 µM), without a hit: at the highest dose activity change, negative = inhibition, usual class: inhibitors. 300,000 compounds, 1.8% hits. AID 540276; calls by dose curve; tested in HEK293 cells; also: potency is read from the fitted curve at half-maximal effect
FMDV antiviral = foot and mouth disease virus antiviral activity. AID 1159524. FMDV antiviral cell-based qHTS. Potency, µM (doses to about 57.9 µM), for inactives: at the highest dose activity change, negative = inhibition, hits mostly inhibitors. 410,000 compounds, 1.2% hits; calls by dose curve; tested in HEK293T cells; also: read-out not given here; potency is read from the fitted curve at half-maximal effect; nearly all actives have a fitted effect of over 45% in size
HCMV inh = inhibitors of human cytomegalovirus; HFF cells, HCMV-luciferase reporter, 72 h; hits give low values; activity change, negative = inhibition, % at 57.5 µM; 410,000 compounds, 4.5% hits; AID 1259415; in the data active = activity change below about -60%; inconclusive = no clear call, values can overlap the other calls; inactive = above about -39%
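Steps: HFFs plated, 16 h 37C; compounds added; HCMV-luciferase added to MOI 1 PFU/cell; 72 h 37C; OneGlo reagent, 5 min room temperature; luminescence read, normalized to controls.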
LASV entry inh = inhibitors of Lassa virus binding or cell entry. Lassa virus pseudotype entry inhibition, cell reporter. Potency, µM (top dose mostly 37.9 µM), without a hit: at the top dose activity change, negative = inhibition, usual class: inhibitors. 300,000 compounds, 1.2% hits. AID 540256; calls by dose curve; tested in HEK293 cells; also: potency is read from the fitted curve at half-maximal effect; nearly all actives have a fitted effect of over 50% in size
Starred values were filed as active, the others as inactive; ? = inconclusive; · = not tested or not shown; + = active, no number; [ ] = remark or other dose. An excerpt weighted towards active compounds, which were near 6.2% of everything screened. % is scaled to controls: 0 for no effect and ±100 for the full control effect.

SMILES	Marburg entry inh	FMDV antiviral	HCMV inh	LASV entry inh
S=c1sc2c(N3CCN(Cc4ccccc4)CC3)ncnc2n1-c1ccccc1	?	28µM*	-10	-9%
CS(=O)(=O)c1ncc(Cl)c(C(=O)N2CCN(c3cccc(Cl)c3)CC2)n1	?	18µM*	-101*	?
CN(C)c1ccc(C(=O)/C=C/c2ccccc2)cc1	?	9%	-7	?
CCOC(=O)[C@]12Cc3cc(Cl)ccc3[C@H]1N(Cc1ccccc1)C(=O)c1cc(OC)ccc12	·	8.9µM*	-106*	·
N#Cc1ccccc1-c1ccc2ncnc(NCc3ccccc3)c2c1	·	0%	·	·
O=c1c2cn[nH]c2nc(SCc2cc(=O)n3cc(Br)ccc3n2)n1-c1ccc(Br)cc1	?	-24%	-72*	4%
Cc1cc(NC(=S)N(Cc2ccc(Cl)cc2)Cc2ccc(C(=O)O)cc2)ccc1Cl	·	-17%	-62*	·
COc1ccc(CCNC(=O)C(=O)NCC(c2cccnc2)N2CCN(c3ccccc3)CC2)cc1 (stereo not given)	·	?	?	11%[46.1 µM]
OCCCNc1ncnc2c1ncn2[C@H]1CN(C2CCCC2)C[C@@H](CO)O1	·	-15%	?	·
Cc1cc(Nc2ccc(Cl)cc2)nc(NCc2ccccc2)n1	?	32µM*	-31	?
CCC(=O)N1CCc2cc(OC)c(OC)cc2C1COc1ccc(OC)cc1 (stereo not given)	?	-11%	152	-30%
Cc1ccc2c(c1)CN(CCNC(=O)c1cc3ccccc3oc1=O)CC(C)O2 (stereo not given)	·	0%	·	·
COc1ccc(NC(=O)c2cc3c(=O)n(C)c4cc(Cl)ccc4c3s2)cc1Cl	·	-1%	6	17%[46.1 µM]
O=c1c2cc(Br)ccc2nc(-c2ccc([N+](=O)[O-])cc2)n1O	?	-17%	-39	-8%
CCN1C(=O)C(CC(=O)Nc2ccc(Br)cc2)N(CCCc2ccccc2)C1=S (stereo not given)	?	?	?	13µM*
Cc1ccc(C(=O)Nc2cccc(-c3nc(CNC(=O)c4ccc(F)cc4Cl)c(C)o3)c2)s1	·	26%	·	·
Cc1nc(SC(C)C(=O)NCC2CCCO2)c2cc(-c3ccccc3)sc2n1 (stereo not given)	0.63µM*	16%	-89*	0.5µM*
COc1cc(OC)c(OC)cc1CNC(=O)c1cccc(S(=O)(=O)N2CCc3ccccc3C2)c1	?	11µM*	?	?
O=C(NC1CCCCC1)C(c1cccs1)N(CCCN1CCOCC1)C(=O)c1ccc(-c2ccccc2)[nH]1 (stereo not given)	?	-14%	-5	-18%
CC1(C)CC(=O)c2c(O)cc(OCC(=O)Nc3ccc(S(N)(=O)=O)cc3)cc2O1	·	?	-22	·
Cc1ccc(CN2CCN(Cc3c(C)nn(C(C)C)c3C)CC2CCO)o1 (stereo not given)	·	-2%	-99*	·
CCOC(=O)[C@@H](C)N1[C@@H](C)[C@H](c2ccccc2)Oc2ccc(Cl)cc2S1(=O)=O	·	·	-12	·
O=C(CCc1cn(Cc2ccccc2Cl)c2ccccc12)NC1CCCCC1	·	-13%	-72*	-29%[46.1 µM]
Cc1cccc(NC(=O)c2ccc([N+](=O)[O-])s2)c1C	-37%	2%	-66*	3%
O=C(O)COc1ccccc1/C=N/NC(=O)c1cc(-c2ccccc2)nc2ccccc12	-5%	-8%	+	4%
SMILES	Marburg entry inh	FMDV antiviral	HCMV inh	LASV entry inh
CC(C)CCCC(C)C1CCC2C3CC[C@H]4CC(=O)CC[C@@]4(C)C3CC[C@@]12C (stereo not given in full)	·	-1%	·	·
COc1cc(OC)c(C(=O)/C=C/c2ccccc2)c(O)c1O	·	25µM*	7	·
CN1CCCN(C(=O)[C@@H]2C[C@@H](Sc3nc4ccccc4[nH]3)CN2Cc2ccc(-c3ccccc3)cc2)CC1	·	-4%	·	·
Cc1cccc(C(=O)NNC(=O)c2ccc(S(=O)(=O)N3CCOCC3)cc2)c1	?	-3%	-75*	?
CCOC(=O)c1ccc(CC2S/C(=C(\C#N)C(C)=O)NC2=O)cc1 (stereo not given)	?	63%	119	?
COc1ccccc1/C=C/C(=O)NCCC1=CCCCC1	?	0%	-18	7.9µM*
COc1cccc(-n2cc(C(=O)Nc3cc(C)c(Cl)cc3OC)c3ccccc3c2=O)c1	·	-16%	?	-10%[46.1 µM]
CC(C)c1ccc2c(c1)CCC1C(C)(C(N)=O)CCCC21C (stereo not given)	·	17%	·	·
CC(=O)c1c(N2CCCC2)nc(=S)n(-c2ccccc2)c1C	-24%	·	-74*	1%
O=C(CCCn1c(=O)[nH]c2ccsc2c1=O)N1CCN(c2ccc(Cl)cc2)CC1	26%[46.1 µM]	28µM*	?	15%[46.1 µM]
Cc1nnc(SCC(=O)N/N=C/c2ccc(-c3ccc(C)c(Cl)c3)o2)s1	-25%	-24%	-65*	?
Cc1ccc(NC(=S)N(CCCN2CCCC2)Cc2cccn2Cc2ccc(Cl)cc2)cc1C	?	?	-25	?
O=C1/C(=C\c2cc(Cl)c(O)c(Cl)c2)SC(=S)N1Cc1ccccc1	6.3µM*	?	-99*	4µM*
CC1=CC(C)(C)Nc2ccc(OC(=O)CCN3C(=O)c4ccccc4C3=O)cc21	?	?	-100*	?
COc1cccc(OC)c1C(=O)NCCc1ccccc1	·	-24%	18	·
Cc1cc(C)nc(NC(=O)CN2C(=O)c3ccccc3S2(=O)=O)n1	0%	-1%	56	-10%
CC(C)N1C(=O)/C(=C\c2nc3ccccc3c(=O)[nH]2)c2ccccc21	?	40µM*	77	?
CCC[C@@H](CNC)NC[C@H](Cc1ccccc1)NCCCCc1ccccc1	·	-20%	?	·
Cc1ccc2nc(NC3=NC4(CCCC4)C4=C(CCCC4=O)N3)oc2c1	·	40µM*	-4	·
COc1ccc(/C=N/NC(=S)Nc2cccc(C(=O)O)c2)cc1OC	?	16µM*	-34	?
COc1ccccc1C(=O)Nc1ccc(N2CCCCC2)cc1	7.9µM*	5%	-8	?
CCN(CCCNC(=O)c1cc2c(=O)[nH]c3ccc(C)cc3c2s1)c1ccc(C)cc1	-10%[46.1 µM]	-9%	-18	12%[46.1 µM]
COc1ccc(NC(=S)N2CCN(C/C=C/c3ccccc3)CC2)c(OC)c1	-2%[46.1 µM]	-22%	?	1%
CC1(c2ccc3noc(-c4ccccc4)c3c2)OCCO1	-15%	16µM*	-16	?
Cc1ccc(NS(=O)(=O)c2cc(-c3cnc(C4CC4)o3)ccc2C)cc1Cl	·	48%	-64*	?
O=C(CNc1cccc(S(=O)(=O)N2CCCCC2)c1)Nc1ccc(C(F)(F)F)cc1	·	?	-79*	·
C=C[C@@H]1c2cccc(C)c2N(S(=O)(=O)c2ccc(C)cc2)[C@H](c2ccc(OC(C)=O)cc2)C1(C#N)C#N	·	-22%	-79*	·
O=C1CC(c2ccccc2)CC(O)=C1C=Nc1ccccc1 (stereo not given)	20%[46.1 µM]	23%	0	?
S=C(Nc1cc(Cl)cc(Cl)c1)NC1CCN(Cc2ccccc2)CC1	·	-17%	-100*	·
O=C(c1cc2c(=O)oc3ccccc3c2s1)N1CCN(c2cccc(Cl)c2)CC1	0%[46.1 µM]	-7%	-62*	-17%[46.1 µM]
